Measurements published in PubChem BioAssay (NCATS).
Where “and” joins values, the source holds several entries; their conditions need not be identical. Equal values may be shown once. Calls of active or inactive are those of the source. Unless noted, calls follow the shape of the dose curve; as a rule, active = well fitted curve in the direction sought with a large enough effect; inconclusive = small, poorly fitted or top-dose-only effect, or another doubt; inactive = no such curve, though single readings can be large; an effect the other way counts as inactive or inconclusive.

How the values were obtained:
[1] = biological target: Cytochrome P450 1A2 (Homo sapiens) (UniProt P05177); assay: p450-cyp1a2 (AID 410; calls by dose curve; also: potency is read from the fitted curve at half-maximal effect)
Sequence of Cytochrome P450 1A2 (Homo sapiens) (P05177 whole entry, looked up): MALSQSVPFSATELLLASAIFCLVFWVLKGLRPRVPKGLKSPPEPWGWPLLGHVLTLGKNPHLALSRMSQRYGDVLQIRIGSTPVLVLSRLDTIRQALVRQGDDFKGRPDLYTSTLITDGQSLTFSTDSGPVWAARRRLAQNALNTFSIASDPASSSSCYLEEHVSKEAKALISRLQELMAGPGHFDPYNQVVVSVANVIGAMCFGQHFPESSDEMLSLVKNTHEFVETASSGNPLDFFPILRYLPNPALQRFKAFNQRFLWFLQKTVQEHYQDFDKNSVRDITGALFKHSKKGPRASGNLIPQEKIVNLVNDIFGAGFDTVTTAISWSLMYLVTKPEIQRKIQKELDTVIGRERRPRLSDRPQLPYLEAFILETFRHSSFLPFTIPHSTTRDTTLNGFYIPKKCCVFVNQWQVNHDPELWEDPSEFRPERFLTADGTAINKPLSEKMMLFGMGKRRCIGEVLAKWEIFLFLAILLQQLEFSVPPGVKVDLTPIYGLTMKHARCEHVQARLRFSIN
Outline: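 Inhibition was calculated relative to 57 uM furafylline (full inhibition). The reaction used human CYP1A2 at 20nM with Luciferin-ME at its Km, 100uM, driven by an NADPH-regenerating system for 60 min at room temperature.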

[2] = biological target: Cytochrome P450 3A4 (Homo sapiens) (UniProt P08684); assay: qHTS Assay for Activators of Cytochrome P450 3A4 (AID 885); also: nearly all actives have a fitted effect of over 65% in size
Sequence of Cytochrome P450 3A4 (Homo sapiens) (P08684 whole entry, looked up): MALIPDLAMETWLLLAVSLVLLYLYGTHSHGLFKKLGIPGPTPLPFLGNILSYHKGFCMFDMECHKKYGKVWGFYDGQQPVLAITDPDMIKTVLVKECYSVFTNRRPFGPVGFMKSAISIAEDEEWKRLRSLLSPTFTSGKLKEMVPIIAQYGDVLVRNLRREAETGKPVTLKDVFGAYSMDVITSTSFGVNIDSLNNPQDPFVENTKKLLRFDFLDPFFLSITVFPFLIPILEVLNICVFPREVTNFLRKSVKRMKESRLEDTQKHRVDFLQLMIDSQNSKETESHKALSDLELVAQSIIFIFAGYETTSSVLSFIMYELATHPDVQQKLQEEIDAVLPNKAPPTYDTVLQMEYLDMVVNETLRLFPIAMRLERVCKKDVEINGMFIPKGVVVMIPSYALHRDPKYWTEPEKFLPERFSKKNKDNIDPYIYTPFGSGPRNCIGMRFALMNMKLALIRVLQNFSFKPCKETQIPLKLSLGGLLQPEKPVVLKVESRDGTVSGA
Outline: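 Steps: enzyme/substrate mix dispensed; compound added, 10 min RT; NADPH regeneration solution added, 60 min RT; luciferin detection buffer stops reaction; 20 min later luminescence measured.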

[3] = Cellular Toxicity (caspase-3) H-4-II-E (AID 663); conditions: H-4-II-E rat hepatoma, scaled: DMSO 0%, 100 µM tamoxifen 100%; at 92.2 µM (top of the series);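 also: cells exposed to compound for 16 hr before readout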
Outline: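 Luminescence from caspase-cleaved aminoluciferin substrate, read 20 min after reagent addition, reports caspase 3/7 activation in rat H-4-II-E cells after 16 hr compound exposure. Normalized to DMSO (basal) and 100 uM tamoxifen (100%); AC50 from Hill fits.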

[4] = MultiTox-Fluor Cytotoxicity Assay - LYMP1-001 - Dead Cells (AID 946); also: potency is read from the fitted curve at half-maximal effect
Outline: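 Seed 2500 LYMP1-001 cells/well, incubate 5 hr at 37 C; add compound, 16 hr at 37 C; add MultiTox-Fluor reagent, 60 min RT; read dead-cell fluorescence Ex/Em=485/520. Normalize to DMSO and 15 uM tetraoctylammonium bromide.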

[5] = MultiTox-Fluor Cytotoxicity Assay - LYMP1-001 - Live Cells (AID 947); also: potency is read from the fitted curve at half-maximal effect
[6] = MultiTox-Fluor Cytotoxicity Assay - LYMP1-002 - Dead Cells (AID 960); also: nearly all actives have a fitted effect of over 60% in size; also: potency is read from the fitted curve at half-maximal effect
Outline: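 Acute cytotoxicity in a human lymphoblastoid line is scored as rising dead-cell protease signal after 16 hr exposure at 37 C, measured fluorometrically (485/520).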

[7] = Cell Viability - LYMP2-004 (AID 966); also: nearly all actives have a fitted effect of over 65% in size; also: potency is read from the fitted curve at half-maximal effect
Outline: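 Acute toxicity is scored as a concentration-dependent drop in intracellular ATP, quantified by luciferase luminescence, in human lymphoblastoid cells exposed to compound for 24 hr. AC50 derives from Hill-equation modelling.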

[8] = Cell Viability - LYMP2-013 (AID 970); also: nearly all actives have a fitted effect of over 55% in size; also: potency is read from the fitted curve at half-maximal effect
Outline: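 Acute toxicity was measured in human lymphoblastoid cells (2500/well) exposed to compound titrations for 24 hr, with ATP luminescence (CellTiter-Glo) as read-out and AC50 fitted by Hill equation.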

[9] = Cell Viability - LYMP2-002 (AID 977); also: potency is read from the fitted curve at half-maximal effect
Outline: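 Luminescent ATP readout (CellTiter-Glo, 30 min room temperature) after 24 h compound exposure at 37 C of a human lymphoblastoid line, 2500 cells/well. AC50 values derived by standard Hill fitting of qHTS concentration-response data.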

[10] = Cell Viability - LYMP2-006 (AID 978); also: nearly all actives have a fitted effect of over 60% in size; also: potency is read from the fitted curve at half-maximal effect
Outline: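 In this cytotoxicity screen, the human lymphoblastoid line grew in complete medium with test compounds for 24 hr at 37 C. Cellular ATP served as the viability signal.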

[11] = Cell Viability - LYMP2-014 (AID 983); also: nearly all actives have a fitted effect of over 50% in size; also: potency is read from the fitted curve at half-maximal effect
Outline: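 Decrease in intracellular ATP after 24 hr treatment at 37 C, measured by luciferase luminescence, indicated cytotoxicity. Concentration-response data were fitted with the standard Hill equation to give AC50.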

[12] = Cell Viability - LYMP2-022 (AID 987); also: nearly all actives have a fitted effect of over 55% in size; also: potency is read from the fitted curve at half-maximal effect
Outline: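 Acute toxicity in a human lymphoblastoid line is scored as decreased intracellular ATP after 24 hr compound treatment at 37 C. ATP is measured by CellTiter-Glo luminescence; curves are fitted with the Hill equation to give AC50.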

[13] = Cell Viability - LYMP2-024 (AID 988);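 also: cells exposed to compound for 24 hr at 37 °C; nearly all actives have a fitted effect of over 60% in size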; also: potency is read from the fitted curve at half-maximal effect
Outline: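 Acute toxicity is measured as concentration-dependent loss of intracellular ATP in a human lymphoblastoid line treated 24 hours at 37 C. Luciferase luminescence quantifies ATP; AC50 values come from standard Hill-equation modelling.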

[14] = qHTS assay for small molecule activators of the p53 signaling pathway (AID 651743; active = well fitted activation curve with a large enough effect in the signal ratio, not every such curve was filed as active; inconclusive = small, poorly fitted or top-dose-only effect, or a change in a side signal; the % refers to the signal ratio; also: % of control where 0% means no effect); conditions: HCT-116 p53RE-bla, beta-lactamase FRET ratio, 16 h; activation: active compounds read high
Outline: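 p53RE-bla HCT-116 cells with a stably integrated beta-lactamase reporter under p53 response elements were plated, rested 5 hours at 37 C/5% CO2, then exposed to compounds in DMSO for 16 hours at 37 C. LiveBLAzer B/G FRET substrate was read after 2 hours at room temperature.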

[15] = qHTS assay for small molecule antagonists of the retinoid-related orphan receptor gamma (ROR-gamma) signaling pathway - cell viability counter screen (AID 720652; active = well fitted curve in the direction sought with a large enough effect in the repeat runs; inconclusive = weak or mixed curves; inactive = no such curve, though single readings can be large; an effect the other way counts as inactive or inconclusive;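 also: compound exposure lasted 16 hr before ATP read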; also: potency is read from the fitted curve at half-maximal effect)
Outline: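 Cytotoxicity is quantified via intracellular ATP (CellTiter-Glo luminescence) in doxycycline-induced CHO ROR response element-luciferase reporter cells treated with compound for 16 hr at 37 C, 5% CO2.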

[16] = biological target: Estrogen receptor (Homo sapiens) (UniProt P03372); assay: qHTS assay for small molecule antagonists of estrogen receptor alpha signaling (AID 588513; active = well fitted curve in the direction sought with a large enough effect in the signal ratio, with a control signal flat, not every such curve was filed as active; inconclusive = small, poorly fitted or top-dose-only effect, or effect the other way, or a change in a side signal; inactive = no such curve, though single readings can be large or run the other way; the % refers to the signal ratio; also: potency is read from the fitted curve at half-maximal effect)
Sequence of Estrogen receptor (Homo sapiens) (P03372 whole entry, looked up): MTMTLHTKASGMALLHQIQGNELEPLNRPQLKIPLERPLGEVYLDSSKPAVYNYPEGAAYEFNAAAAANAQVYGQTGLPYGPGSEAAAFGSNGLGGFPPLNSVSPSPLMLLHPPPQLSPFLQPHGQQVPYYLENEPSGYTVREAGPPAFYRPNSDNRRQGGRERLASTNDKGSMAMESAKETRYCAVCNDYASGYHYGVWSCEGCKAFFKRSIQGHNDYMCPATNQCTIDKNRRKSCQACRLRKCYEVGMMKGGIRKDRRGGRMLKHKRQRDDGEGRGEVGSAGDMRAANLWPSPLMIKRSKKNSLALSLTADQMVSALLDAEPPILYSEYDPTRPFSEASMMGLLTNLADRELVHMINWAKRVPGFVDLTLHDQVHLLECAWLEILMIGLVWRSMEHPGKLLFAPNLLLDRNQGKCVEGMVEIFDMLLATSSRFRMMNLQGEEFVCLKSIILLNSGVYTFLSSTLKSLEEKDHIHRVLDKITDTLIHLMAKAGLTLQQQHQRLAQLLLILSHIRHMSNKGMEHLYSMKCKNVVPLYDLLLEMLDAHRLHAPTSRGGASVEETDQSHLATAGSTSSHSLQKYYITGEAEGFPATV
Outline: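 Antagonist-mode qHTS in ER-alpha-UAS-bla HEK 293 cells: compound titration, 0.5nM estradiol for 18 h, CCF4 fluorescence, Hill-derived IC50.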

[17] = biological target: Peroxisome proliferator-activated receptor delta (Homo sapiens) (UniProt Q03181); assay: qHTS assay for small molecule agonists of peroxisome proliferator-activated receptor delta signaling (AID 588534; calls by dose curve;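 also: 0% = DMSO basal wells and 100% = positive control agonist at 10 µM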)
Sequence of Peroxisome proliferator-activated receptor delta (Homo sapiens) (Q03181 whole entry, looked up): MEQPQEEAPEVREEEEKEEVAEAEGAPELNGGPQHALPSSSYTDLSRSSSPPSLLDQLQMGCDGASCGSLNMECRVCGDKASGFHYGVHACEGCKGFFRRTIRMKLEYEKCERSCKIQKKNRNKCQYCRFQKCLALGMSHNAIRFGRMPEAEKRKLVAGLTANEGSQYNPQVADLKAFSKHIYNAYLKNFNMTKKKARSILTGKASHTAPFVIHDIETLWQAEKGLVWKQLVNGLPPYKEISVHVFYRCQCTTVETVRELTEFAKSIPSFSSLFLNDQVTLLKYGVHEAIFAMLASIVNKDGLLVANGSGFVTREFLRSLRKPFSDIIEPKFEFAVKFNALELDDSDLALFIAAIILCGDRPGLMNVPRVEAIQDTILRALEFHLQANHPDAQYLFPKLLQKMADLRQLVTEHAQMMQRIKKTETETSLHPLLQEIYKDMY
Outline: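 Reporter cells were plated and held 5 hrs at 37 C before compounds were added. After 18 hrs at 37 C, CCF4 dye was loaded for 2 hrs at RT and fluorescence measured.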

[18] = biological target: Voltage-gated inwardly rectifying potassium channel KCNH2 (Homo sapiens) (UniProt Q12809); assay: qHTS Assay for Small Molecule Inhibitors of the Human hERG Channel Activity (AID 588834);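 also: lower thallium flux fluorescence means stronger hERG block; nearly all actives have a fitted effect of over 50% in size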; also: potency is read from the fitted curve at half-maximal effect
Sequence of Voltage-gated inwardly rectifying potassium channel KCNH2 (Homo sapiens) (Q12809 whole entry, looked up): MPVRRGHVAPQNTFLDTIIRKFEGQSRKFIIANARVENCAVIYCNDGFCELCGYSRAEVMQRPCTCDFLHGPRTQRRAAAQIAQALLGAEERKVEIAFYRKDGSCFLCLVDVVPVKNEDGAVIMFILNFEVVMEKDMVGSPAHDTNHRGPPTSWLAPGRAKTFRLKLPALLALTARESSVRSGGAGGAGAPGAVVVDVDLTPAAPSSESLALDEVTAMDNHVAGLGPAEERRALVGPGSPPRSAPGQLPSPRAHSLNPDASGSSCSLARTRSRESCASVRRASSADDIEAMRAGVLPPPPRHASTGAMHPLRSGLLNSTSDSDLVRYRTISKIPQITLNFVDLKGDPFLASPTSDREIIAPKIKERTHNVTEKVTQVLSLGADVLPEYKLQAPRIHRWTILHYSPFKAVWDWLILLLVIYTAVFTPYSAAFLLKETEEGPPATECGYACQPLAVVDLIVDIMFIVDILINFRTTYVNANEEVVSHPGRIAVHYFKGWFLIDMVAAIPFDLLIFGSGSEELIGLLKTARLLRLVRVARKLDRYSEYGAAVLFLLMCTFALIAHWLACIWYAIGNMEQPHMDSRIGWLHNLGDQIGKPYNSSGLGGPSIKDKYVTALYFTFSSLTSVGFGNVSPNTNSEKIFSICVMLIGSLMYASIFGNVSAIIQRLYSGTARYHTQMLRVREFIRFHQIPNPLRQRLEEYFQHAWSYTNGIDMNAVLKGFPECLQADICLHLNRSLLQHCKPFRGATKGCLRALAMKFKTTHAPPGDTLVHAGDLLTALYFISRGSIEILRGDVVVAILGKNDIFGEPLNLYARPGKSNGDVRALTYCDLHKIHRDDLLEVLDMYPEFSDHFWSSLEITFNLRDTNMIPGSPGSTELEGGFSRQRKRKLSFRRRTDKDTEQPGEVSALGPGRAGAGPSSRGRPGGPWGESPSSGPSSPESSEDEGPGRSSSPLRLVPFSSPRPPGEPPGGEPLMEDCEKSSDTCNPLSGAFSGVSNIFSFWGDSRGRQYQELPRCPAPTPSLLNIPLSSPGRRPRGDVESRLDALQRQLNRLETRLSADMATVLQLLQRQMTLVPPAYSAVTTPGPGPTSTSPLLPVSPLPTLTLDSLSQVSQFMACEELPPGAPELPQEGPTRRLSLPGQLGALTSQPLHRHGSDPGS
Outline: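 Blockade is seen as reduced FluxOR thallium-flux fluorescence in U2OS cells expressing hERG from a BacMam construct, in Opti-MEM with 2% FCS. Concentration-response data fitted to the Hill equation for AC50.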

[19] = qHTS assay for small molecule agonists of the antioxidant response element (ARE) signaling pathway (AID 651741; active = well fitted activation curve with a large enough effect in the signal ratio; inconclusive = small, poorly fitted or top-dose-only effect, or effect the other way, or a change in a side signal; the % refers to the signal ratio; also: potency is read from the fitted curve at half-maximal effect; as to activation: % of control where 0% means no effect)
Outline: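 ARE-bla HepG2 cells (beta-lactamase reporter under ARE control) were plated at 2,000 cells/well, preincubated 5 h at 37 C/5% CO2, then treated with DMSO-dissolved compounds for 16 h at 37 C; LiveBLAzer B/G FRET substrate added, fluorescence read after 2 h at room temperature.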

[20] = qHTS assay for small molecule disruptors of the mitochondrial membrane potential - 1 hr assay (AID 651754; calls by dose curve; also: nearly all actives have a fitted effect of over 35% in size; also: potency is read from the fitted curve at half-maximal effect)
Outline: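 Steps: seed HepG2 cells and let attach overnight; pin-transfer compound or vehicle; incubate 1 hr at 37C; add Mito-MPS dye for 30 min; read two-channel fluorescence for monomer and aggregate forms.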

CC(C)C[C@H]1C(=O)N2CCC[C@@H]2[C@]2(O)O[C@](NC(=O)[C@H]3C=C4c5cccc6[nH]cc(c56)C[C@H]4N(C)C3)(C(C)C)C(=O)N12
active: Potency [1] 31.6 µM

CN[C@@H](C)[C@@H](O)c1ccccc1
active: Potency [1] 3.16 µM
inactive: Potency [2]

Nc1ccccc1C(=O)OCCc1ccccc1
inactive: caspase-3 activation [3] -2.95% | Potency [2] | Potency [4] | Potency [5] | Potency [6] | Potency [7] | Potency [8] | Potency [9] | Potency [10] | Potency [11] | Potency [12] | Potency [13] | activation [14] -0.792% | Potency [15]

C=C[C@@H]1CN2CC[C@H]1C[C@H]2[C@@H](O)c1ccnc2ccccc12
inactive: Potency [1]

FC(F)(F)c1ccc(Cl)cc1
inactive: caspase-3 activation [3] 1.12% | Potency [4] | Potency [5] | Potency [6] | Potency [7] | Potency [8] | Potency [9] | Potency [10] | Potency [11] | Potency [12] | Potency [13] | Potency [16] | outcome [17] | Potency [18] | Potency [19] | activation [14] -2.63% and 1.33% | Potency [20] | Potency [15]

[CH3][Hg][Cl]
active: Potency [5] 39.8 µM | Potency [7] 3.98 µM | Potency [8] 3.98 µM | Potency [9] 7.94 µM | Potency [10] 5.01 µM | Potency [11] 3.98 µM | Potency [12] 2.51 µM | Potency [13] 2 µM | Potency [16] 39.8 µM [inconclusive] | Potency [18] 25.1 µM | Potency [19] 23.7 µM | Potency [20] 21.1 µM | Potency [15] 10.6 µM

C[C@@H]1CC[C@@]2(OC1)O[C@H]1[C@@H](O)[C@H]3[C@@H]4CC[C@H]5C[C@@H](O[C@@H]6O[C@H](CO)[C@H](O[C@@H]7O[C@H](CO)[C@@H](O)[C@H](O[C@@H]8OC[C@@H](O)[C@H](O)[C@H]8O)[C@H]7O[C@@H]7O[C@H](CO)[C@@H](O)[C@H](O[C@@H]8O[C@H](CO)[C@@H](O)[C@H](O)[C@H]8O)[C@H]7O)[C@H](O)[C@H]6O)[C@H](O)C[C@]5(C)[C@H]4CC[C@]3(C)[C@H]1[C@@H]2C
inactive: caspase-3 activation [3] -3.54%
active: Potency [5] 12.6 µM | Potency [7] 12.6 µM | Potency [8] 20 µM | Potency [9] 25.1 µM | Potency [10] 20 µM | Potency [11] 25.1 µM | Potency [12] 15.8 µM | Potency [13] 12.6 µM | Potency [16] 8.91 µM [inconclusive] | Potency [18] 25.1 µM | Potency [20] 26.6 µM | Potency [15] 11.9 µM

CCN1C[C@@]2(C)CC[C@H](O)[C@@]34[C@@H]5C[C@H]6[C@H](O)[C@@H]5[C@](O)(C[C@@H]6OC)[C@H](C[C@@H]23)[C@H]14
inactive: Potency [1]

O=C(O)[C@H]1C[C@@H]1[C@H](NP(=O)(c1ccccc1)c1ccccc1)c1ccccc1
inactive: Potency [1]

O=C(O)[C@@H]1C[C@H]1[C@@H](NP(=O)(c1ccccc1)c1ccccc1)c1ccccc1
inactive: Potency [1]

C[C@@]12CC[C@H](O)C[C@@H]1CC[C@H]1[C@H]2C[C@@H](O)[C@]2(C)[C@@H](C3=CC(=O)OC3)CC[C@@]12O
inactive: Potency [1]

C=C(CC1(C(C)NP(=O)(c2ccccc2)c2ccccc2)CC1)c1ccccc1 (stereo not given)
active: Potency [1] 15.8 µM
inactive: Potency [2]

c1cc2cc(c1)C[n+]1ccc(c3ccccc31)NCc1ccc(cc1)CNc1cc[n+](c3ccccc13)C2
inactive: Potency [1]

CCCCCCCCn1sccc1=O
active: Potency [4] 12.6 µM | Potency [5] 31.6 µM | Potency [6] 5.01 µM | Potency [7] 3.98 µM | Potency [8] 15.8 µM | Potency [9] 6.31 µM | Potency [10] 7.94 µM | Potency [11] 10 µM | Potency [12] 2.51 µM | Potency [13] 2.51 µM | Potency [16] 14.1 µM [inconclusive] | Potency [19] 66.8 µM and 54.5 µM
inactive: caspase-3 activation [3] -3.17% | Potency [2] | outcome [17] | activation [14] -5.11%
